40 molecules from PubChem BioAssay (EPA / NIEHS) can be followed below.

Activity calls are given as the source filed them. How the source made its calls: active means hit-call score of the fitted dose curve at least 0.9, where 1 is the maximum; inactive means score below 0.9.

Read-out in the assay: UDP glucuronosyltransferase (UGT1A6), UGT1A6 (gene 54578)
Briefly: LTEA_HepaRG_UGT1A6: Life Technologies and Expression Analysis (LTEA) Assay for UDP glucuronosyltransferase (UGT1A6) using HepaRG (AID 2283539). Conditions: mRNA level, 48 h; actives raise or lower the signal. As to the method: LTEA_HepaRG is a cell based, multiplexed-readout assay that uses HepaRG, a human liver cell line, with measurements taken at 48 hours after chemical dosing on a 96-well plate.LTEA_HepaRG_UGT1A6 is one of 102 assay component(s) measured in the LTEA HepaRG cell culture assay. It is a marker of NR mediated metabolism.Data from the assay component LTEA_HepaRG_UGT1A6 was analyzed into 1 endpoint. This assay endpoint, LTEA_HepaRG_UGT1A6, was analyzed with bidirectional fitting relative to DMSO as the negative control and baseline of activity. Using a type of inducible reporter, measures of mRNA induction for gain or loss-of-signal activity can be used to understand regulation of transcription factor activity. To generalize the intended target to other relatable targets, this assay endpoint is annotated to the transferase intended target family, where the subfamily is glucuronosyltransferase.
A total of 1060 chemcials from the ToxCast library were tested in eight-point concentration-response experiments. Cell culture and cytotoxicity assays were conducted at Thermo Fisher Scientific's Custom Services facility (Madison, WI). A single lot of human HepaRG cells (Thermo Fisher Scientific, Frederick, MD) was used for the cell culture experiments. 96-well format collagen type I coated plates of human HepaRG cells were prepared using established methods. Briefly, cryopreserved HepaRG cells were thawed, plated at a density of approximately 100,000 cells/well in HepaRG Thaw, Plate, and General Purpose media (HPRG770, Thermo Fisher Scientific), and incubated for 48 hours. 0.5% DMSO was selected as vehicle control to balance the requisite need of DMSO in HepaRG cultures to maintain differentiation (for example, baseline metabolism, proportions of hepatocytes vs. cholangiocytes), while enabling further hepatic receptor pathway activation (for example, PXR and CAR) in response to chemical exposure. 48 hours after plating, the culture medium was replaced with HepaRG Serum-Free Incudtion Media. Cells were exposed to each test chemical in duplicate and maintained in CO2 incubators for another 48 hours. Chemical plates were thawed to room temperature and 200x concentrations of treatment groups were prepared. 8-point conentration-reponse curves were made with the highest exposure at 100 uM, followed by half-log dilutions, all in 0.5% DMSO. Each test plate contained variouse controls, induction positive controls (1mM phenobarbital), cytotoxicity positive controls ([…] aflatoxin B1), vehicle controls (0.5% DMSO), and total lysis controls (0.5% DMSO). Cell morphology images were taken using an Essen IncuCyte FLR automated microscope, with six 96-well plates imaged in about 24 minutes. Images were captured and exported and JPEG files. Spent culture media was transfered to black-well plates for the LDH assay, and remaining media was sorted at -80 C for later use. Cells were treated with RLT buffer and frozen until shipped for gene expression analysis. Total RNA was isolated from the cell suspension in 75 uL of Buffer RLT (Qiagen, Germantown, MD 20874) by Quintiles/Expression Analysis (Durham, NC) using a custom isolation procedure. Total RNA from each plate well was transferred to a preamplification plate. Fluidigm's 96.96 Dynamic ArrayTM (Fluidigm, Amsterdam, the Netherlands) technology was used for gene expression analyses by quantitative reverse transcription polymerase chain reaction (qRT-PCR, performed by Quintiles/Expression Analysis, Durham, NC)89. Standard TaqManTM Assays (Applied Biosystems/ThermoFisher Scientific, Foster City, CA) were used to assess the expression of 93 genes selected based on their selectivity and sensitivity to important hepatic receptors known to be modulated by environmental chemicals; importance in human hepatocyte functionality; and hepatotoxicity. […]
`C[Si]1(C)O[Si](C)(C)O[Si](C)(C)O[Si](C)(C)O1`: the result was inactive.

In the case of `Nc1ccc(S(=O)(=O)c2ccc(N)cc2)cc1`, the molecule was classed as inactive.

`COc1ccc(C)cc1N`: the outcome was inactive.

For the molecule `Nc1ccccc1N`, the concentration at half-maximal activity (AC50) (in general, the concentration at which the activity in the assay is half-maximal) was 75.8 µM (active).

In the case of `C=CCc1ccc(O)c(OC)c1`, the call was inactive.

On to `CCc1c(C(=O)NN2CCCCC2)nn(-c2ccc(Cl)cc2Cl)c1-c1ccc(Br)cc1`, for which the AC50 is 73.6 µM (active).

Regarding `CCCCCCOCCO`, the molecule was classed as inactive.

For `Cc1ccccc1Cl`, the molecule was called inactive.

As for `Cc1ccc(C)c(C)c1`, the call was inactive.

Take `Cc1cc(NC(=O)C(=O)O)cc(C)c1Oc1ccc(O)c2c1CCC2`: the result was inactive.

Regarding `CC(=O)OCCOCCOCCOC(C)=O`, the result was inactive.

For `C[C@]12C=CC(=O)C=C1CC[C@@H]1[C@@H]2C(=O)C[C@@]2(C)[C@H]1CC[C@]2(O)C(=O)CO`, the call was inactive.

In the case of `CC(CO)OC(C)CO` (stereo not given) (tested in a mixture with another compound), the molecule was called inactive.

`CCCCN(CCCC)CCCC`: the call was inactive.

For `CCOC(=O)CCC(=O)OCC`, the result was inactive.

Regarding `COc1ccc(S(=O)(=O)N2C(=O)[C@@](c3ccccc3OC)(N3C[C@H](O)C[C@H]3C(=O)N(C)C)c3cc(Cl)ccc32)c(OC)c1`, the AC50 is 79 µM (active).

With `CNC(=O)[C@H]1O[C@@H](n2cnc3c(NCc4cc(Cl)ccc4OCc4cc(C)no4)ncnc32)[C@H](O)[C@@H]1N`, the outcome was inactive.

In the case of `Cc1ccc(N(C)C)cc1`, the molecule was called inactive.

Regarding `COc1ccc2c(c1)c(CC(=O)O)c(C)n2C(=O)c1ccc(Cl)cc1`, the call was inactive.

In the case of `Cc1oc(-c2ccccc2)nc1CCOc1cccc2c1ccn2CCC(=O)O`, the AC50 was 79.8 µM (active).

Take `COC(=O)c1ccc(O)cc1`: the molecule was classed as inactive.

For `CCCCCCC(=O)OCC`, the molecule was called inactive.

Consider `CC(=O)C(C)=CC1C(C)=CCCC1(C)C` (stereo not given), for which the molecule was classed as inactive.

For `CCNc1cccc(C)c1`, the molecule was called inactive.

On to `Nc1nc(N)c2nc(CNc3ccc(C(=O)N[C@@H](CCC(=O)O)C(=O)O)cc3)cnc2n1`, for which the molecule was classed as inactive.

For the molecule `OC[C@@H](O)[C@@H](O)[C@H](O)[C@H](O)CO`, the call was inactive.

As for `Cc1ccc(C(C)C)c(O)c1`, the result was inactive.

As to `NC(=O)Cn1c(=O)cc(CCN2CCN(c3nccc4sccc34)CC2)c2ccc(F)cc21`, the AC50 is 34.6 µM (active).

Regarding `O=C(OCCCCCOC(=O)c1ccccc1)c1ccccc1`, the call was inactive.

As for `CC1=C(/C=C/C(C)=C/C=C/C(C)=C/CO)C(C)(C)CCC1`, the molecule was classed as inactive.

With `Cc1ccc2ncccc2c1`, the call was inactive.

With `CCCc1cc(=O)[nH]c(=S)[nH]1`, the result was inactive.

Regarding `CCCCCCCCCCCC(=O)OC`, the call was inactive.

Consider `O=c1c(O)c(-c2ccc(O)c(O)c2)oc2cc(O)cc(O)c12`, for which the molecule was called inactive.

Regarding `O=c1[nH]cc(F)c(=O)[nH]1`, the outcome was inactive.

With `C1CCC(SSC2CCCCC2)CC1`, the outcome was inactive.

As for `CCCCc1ccc2c(n1)[C@@H](c1ccc(OC)cc1C[C@H](C)C(=O)O)[C@H](C(=O)O)[C@H]2c1ccc2c(c1)OCO2`, the molecule was classed as inactive.

On to `NCC1(Cc2noc(=O)[nH]2)CCCCC1`, for which the AC50 was 0.226 µM (active).

In the case of `O=[N+]([O-])C(CO)(CO)CO`, the molecule was called inactive.

On to `CC(C)c1ccc(C(=O)N=C(N)N)cc1S(C)(=O)=O`, for which the outcome was inactive.
